The target of assay [1] is BDNF/NT-3 growth factors receptor (Homo sapiens) (UniProt Q16620). The note with it: at 10 µM.
Assay [2] has as its target T1, Tyrosine-protein kinase TXK (Homo sapiens) (UniProt P42681).
T1 sequence (whole entry): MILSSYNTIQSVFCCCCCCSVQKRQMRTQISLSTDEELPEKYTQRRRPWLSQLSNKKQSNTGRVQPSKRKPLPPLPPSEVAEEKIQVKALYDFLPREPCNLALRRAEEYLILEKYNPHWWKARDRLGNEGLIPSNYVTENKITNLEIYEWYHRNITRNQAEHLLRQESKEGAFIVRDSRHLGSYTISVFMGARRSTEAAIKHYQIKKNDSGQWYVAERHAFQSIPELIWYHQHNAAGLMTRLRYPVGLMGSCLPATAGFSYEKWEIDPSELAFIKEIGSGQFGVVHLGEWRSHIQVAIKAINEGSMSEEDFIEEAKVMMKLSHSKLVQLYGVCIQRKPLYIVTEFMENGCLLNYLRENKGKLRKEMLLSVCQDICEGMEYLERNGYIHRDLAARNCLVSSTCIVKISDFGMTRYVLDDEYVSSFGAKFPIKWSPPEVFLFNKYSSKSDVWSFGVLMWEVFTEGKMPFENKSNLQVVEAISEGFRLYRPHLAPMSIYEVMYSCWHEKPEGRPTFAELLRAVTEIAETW
The note with it: at 1 µM.

For assay [3], the target named is T1, Tyrosine-protein kinase TXK (Homo sapiens). The note with it: at 10 µM.
The target of assay [4] is T2, Serine/threonine-protein kinase ULK2 (Homo sapiens) (UniProt Q8IYT8).
T2 sequence (whole entry): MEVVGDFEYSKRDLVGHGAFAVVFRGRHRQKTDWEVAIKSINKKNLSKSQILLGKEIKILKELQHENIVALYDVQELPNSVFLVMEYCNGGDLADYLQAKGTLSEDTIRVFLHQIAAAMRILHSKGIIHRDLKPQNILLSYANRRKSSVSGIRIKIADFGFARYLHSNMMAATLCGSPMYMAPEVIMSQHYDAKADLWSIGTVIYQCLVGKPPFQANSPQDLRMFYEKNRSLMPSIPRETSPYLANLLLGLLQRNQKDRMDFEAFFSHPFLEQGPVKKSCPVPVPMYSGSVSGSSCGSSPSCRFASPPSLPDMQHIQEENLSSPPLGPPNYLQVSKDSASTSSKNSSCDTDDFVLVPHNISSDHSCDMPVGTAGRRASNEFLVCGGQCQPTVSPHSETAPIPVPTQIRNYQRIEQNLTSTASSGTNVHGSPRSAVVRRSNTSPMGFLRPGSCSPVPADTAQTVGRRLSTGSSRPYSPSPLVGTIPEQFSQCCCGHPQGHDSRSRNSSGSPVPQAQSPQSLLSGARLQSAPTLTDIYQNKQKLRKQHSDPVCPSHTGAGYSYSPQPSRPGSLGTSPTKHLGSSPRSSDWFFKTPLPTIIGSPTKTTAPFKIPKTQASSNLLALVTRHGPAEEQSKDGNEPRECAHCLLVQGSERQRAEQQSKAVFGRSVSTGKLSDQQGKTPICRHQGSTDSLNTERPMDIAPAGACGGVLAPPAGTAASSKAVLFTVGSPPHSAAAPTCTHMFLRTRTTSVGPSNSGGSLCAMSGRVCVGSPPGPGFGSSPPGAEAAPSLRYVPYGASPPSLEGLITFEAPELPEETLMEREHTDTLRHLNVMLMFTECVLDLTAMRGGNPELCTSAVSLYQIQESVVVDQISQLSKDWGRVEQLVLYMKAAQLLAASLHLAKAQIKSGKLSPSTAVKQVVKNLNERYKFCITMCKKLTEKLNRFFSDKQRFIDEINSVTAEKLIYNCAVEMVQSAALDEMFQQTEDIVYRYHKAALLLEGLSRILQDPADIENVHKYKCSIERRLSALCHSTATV
To be noted: at 1 µM.

The target of assay [5] is T2, Serine/threonine-protein kinase ULK2 (Homo sapiens). The note with it: at 10 µM.
Assay [6] addresses T3, Serine/threonine-protein kinase ULK3 (Homo sapiens) (UniProt Q6PHR2).
T3 sequence (whole entry): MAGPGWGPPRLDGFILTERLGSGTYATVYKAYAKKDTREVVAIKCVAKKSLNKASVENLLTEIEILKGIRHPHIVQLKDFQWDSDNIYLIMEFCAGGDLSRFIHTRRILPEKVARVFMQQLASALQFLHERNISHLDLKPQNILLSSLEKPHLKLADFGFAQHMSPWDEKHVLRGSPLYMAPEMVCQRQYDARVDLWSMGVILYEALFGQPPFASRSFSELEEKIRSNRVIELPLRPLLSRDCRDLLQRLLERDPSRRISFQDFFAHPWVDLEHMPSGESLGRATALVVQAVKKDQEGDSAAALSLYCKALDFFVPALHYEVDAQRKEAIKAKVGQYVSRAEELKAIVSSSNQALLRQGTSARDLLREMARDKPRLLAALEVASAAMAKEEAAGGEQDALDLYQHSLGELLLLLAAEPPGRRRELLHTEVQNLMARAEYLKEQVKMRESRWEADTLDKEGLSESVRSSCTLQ
To be noted: at 1 µM.

The target of assay [7] is T3, Serine/threonine-protein kinase ULK3 (Homo sapiens). To be noted: at 10 µM.
Assay [8] addresses Serine/threonine-protein kinase VRK2 (Homo sapiens) (UniProt Q86Y07). The note with it: at 1 µM.
The target is the same in assay [9]. The note with it: at 10 µM.
Assay [10] deals with Serine/threonine-protein kinase WNK2 (Homo sapiens) (UniProt Q9Y3S1). The note with it: at 1 µM.
Sequence of Serine/threonine-protein kinase WNK2 (Homo sapiens) (Q9Y3S1 whole entry): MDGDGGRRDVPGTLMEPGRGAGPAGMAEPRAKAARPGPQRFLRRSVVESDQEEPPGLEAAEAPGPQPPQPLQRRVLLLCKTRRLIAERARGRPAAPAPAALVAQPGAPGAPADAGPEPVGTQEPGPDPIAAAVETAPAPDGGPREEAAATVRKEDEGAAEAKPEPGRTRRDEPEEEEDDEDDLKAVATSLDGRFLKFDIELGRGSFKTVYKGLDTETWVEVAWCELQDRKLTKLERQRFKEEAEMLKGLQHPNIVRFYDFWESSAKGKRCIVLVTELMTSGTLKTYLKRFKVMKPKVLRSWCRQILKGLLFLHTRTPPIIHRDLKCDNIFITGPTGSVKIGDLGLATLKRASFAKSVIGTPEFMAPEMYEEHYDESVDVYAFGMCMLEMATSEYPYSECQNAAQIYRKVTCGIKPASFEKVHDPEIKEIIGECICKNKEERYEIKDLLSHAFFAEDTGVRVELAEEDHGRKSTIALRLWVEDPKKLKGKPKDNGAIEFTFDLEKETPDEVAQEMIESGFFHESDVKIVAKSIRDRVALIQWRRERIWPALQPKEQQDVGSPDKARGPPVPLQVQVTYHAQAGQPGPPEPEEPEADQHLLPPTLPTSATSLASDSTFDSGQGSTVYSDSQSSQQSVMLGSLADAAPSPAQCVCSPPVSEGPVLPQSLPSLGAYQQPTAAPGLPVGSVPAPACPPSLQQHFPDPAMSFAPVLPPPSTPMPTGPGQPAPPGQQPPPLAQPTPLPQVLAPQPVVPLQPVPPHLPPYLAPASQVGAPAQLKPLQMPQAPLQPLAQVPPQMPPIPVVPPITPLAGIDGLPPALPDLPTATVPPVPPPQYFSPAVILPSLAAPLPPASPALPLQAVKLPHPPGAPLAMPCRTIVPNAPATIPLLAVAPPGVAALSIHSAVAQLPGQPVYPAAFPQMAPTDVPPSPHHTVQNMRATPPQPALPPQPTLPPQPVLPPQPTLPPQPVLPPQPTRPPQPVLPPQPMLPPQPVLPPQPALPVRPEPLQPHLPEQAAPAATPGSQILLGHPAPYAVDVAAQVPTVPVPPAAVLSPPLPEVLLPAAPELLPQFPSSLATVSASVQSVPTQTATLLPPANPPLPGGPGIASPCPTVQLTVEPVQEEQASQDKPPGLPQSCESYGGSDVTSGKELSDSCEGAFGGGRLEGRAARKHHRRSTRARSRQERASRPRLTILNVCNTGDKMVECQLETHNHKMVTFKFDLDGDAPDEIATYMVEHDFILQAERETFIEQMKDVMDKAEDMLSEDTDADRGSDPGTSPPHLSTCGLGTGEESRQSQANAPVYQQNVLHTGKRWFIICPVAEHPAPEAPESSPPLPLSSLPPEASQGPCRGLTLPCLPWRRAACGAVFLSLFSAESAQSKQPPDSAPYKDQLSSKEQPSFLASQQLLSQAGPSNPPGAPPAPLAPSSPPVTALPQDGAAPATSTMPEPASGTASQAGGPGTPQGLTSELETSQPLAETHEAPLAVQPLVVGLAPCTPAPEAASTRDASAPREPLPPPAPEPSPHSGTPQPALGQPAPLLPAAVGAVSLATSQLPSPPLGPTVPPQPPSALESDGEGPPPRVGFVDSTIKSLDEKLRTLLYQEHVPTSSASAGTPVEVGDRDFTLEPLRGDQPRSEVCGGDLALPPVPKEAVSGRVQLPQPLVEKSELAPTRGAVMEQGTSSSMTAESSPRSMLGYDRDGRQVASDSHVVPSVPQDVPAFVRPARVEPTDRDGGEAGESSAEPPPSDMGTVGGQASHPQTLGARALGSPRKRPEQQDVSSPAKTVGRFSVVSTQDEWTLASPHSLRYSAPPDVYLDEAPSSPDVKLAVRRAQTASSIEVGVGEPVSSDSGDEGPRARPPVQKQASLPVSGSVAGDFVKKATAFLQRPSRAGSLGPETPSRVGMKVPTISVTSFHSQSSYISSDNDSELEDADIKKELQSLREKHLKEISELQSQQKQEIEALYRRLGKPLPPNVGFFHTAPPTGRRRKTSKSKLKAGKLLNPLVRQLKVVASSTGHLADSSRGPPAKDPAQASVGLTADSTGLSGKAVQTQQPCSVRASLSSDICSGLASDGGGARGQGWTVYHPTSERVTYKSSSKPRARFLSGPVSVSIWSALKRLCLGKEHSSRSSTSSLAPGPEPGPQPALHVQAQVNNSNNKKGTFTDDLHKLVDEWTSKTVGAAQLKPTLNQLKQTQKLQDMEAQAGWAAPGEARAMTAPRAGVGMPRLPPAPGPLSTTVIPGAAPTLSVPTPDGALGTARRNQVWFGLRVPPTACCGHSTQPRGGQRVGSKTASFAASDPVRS

Sequence of BDNF/NT-3 growth factors receptor (Homo sapiens) (Q16620 32-822 limits assumed): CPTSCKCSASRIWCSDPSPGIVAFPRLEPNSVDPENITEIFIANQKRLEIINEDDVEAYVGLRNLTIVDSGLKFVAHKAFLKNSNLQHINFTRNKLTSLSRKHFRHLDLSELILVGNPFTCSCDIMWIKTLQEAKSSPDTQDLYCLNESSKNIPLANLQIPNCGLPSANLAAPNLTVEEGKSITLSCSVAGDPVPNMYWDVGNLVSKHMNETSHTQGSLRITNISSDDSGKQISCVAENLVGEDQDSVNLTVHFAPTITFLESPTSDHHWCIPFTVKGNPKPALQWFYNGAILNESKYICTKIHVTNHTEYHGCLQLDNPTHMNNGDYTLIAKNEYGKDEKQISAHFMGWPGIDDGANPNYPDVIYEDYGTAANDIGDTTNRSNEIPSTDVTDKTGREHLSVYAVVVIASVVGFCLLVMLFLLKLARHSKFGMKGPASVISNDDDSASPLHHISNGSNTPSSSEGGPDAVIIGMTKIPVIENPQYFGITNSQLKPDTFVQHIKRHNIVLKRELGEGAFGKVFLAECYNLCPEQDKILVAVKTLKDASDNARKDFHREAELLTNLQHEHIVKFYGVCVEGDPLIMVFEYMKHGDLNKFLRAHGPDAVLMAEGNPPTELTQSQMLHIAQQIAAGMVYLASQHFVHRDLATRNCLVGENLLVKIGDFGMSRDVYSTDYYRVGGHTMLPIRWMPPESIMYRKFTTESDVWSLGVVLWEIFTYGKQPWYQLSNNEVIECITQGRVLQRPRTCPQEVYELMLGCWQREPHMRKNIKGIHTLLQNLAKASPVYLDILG
Sequence of Serine/threonine-protein kinase VRK2 (Homo sapiens) (Q86Y07 whole entry): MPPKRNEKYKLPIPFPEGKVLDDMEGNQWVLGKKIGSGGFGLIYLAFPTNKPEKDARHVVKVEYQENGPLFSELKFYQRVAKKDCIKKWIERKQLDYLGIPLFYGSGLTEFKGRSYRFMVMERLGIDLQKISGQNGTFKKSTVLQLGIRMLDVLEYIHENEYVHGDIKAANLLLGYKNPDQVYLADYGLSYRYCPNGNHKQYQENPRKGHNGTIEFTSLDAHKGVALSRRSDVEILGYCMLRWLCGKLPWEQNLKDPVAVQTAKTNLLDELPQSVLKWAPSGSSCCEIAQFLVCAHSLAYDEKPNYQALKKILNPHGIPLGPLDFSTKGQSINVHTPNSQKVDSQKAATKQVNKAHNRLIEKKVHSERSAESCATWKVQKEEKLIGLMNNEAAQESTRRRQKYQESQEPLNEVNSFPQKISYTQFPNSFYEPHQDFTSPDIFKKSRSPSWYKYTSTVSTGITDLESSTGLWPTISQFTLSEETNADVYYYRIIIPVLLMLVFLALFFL

As to `Oc1ccc(-c2nc(-c3ccc(F)cc3)c(-c3ccncc3)[nH]2)cc1`, the residual activity in assay [1] stood at 61%; in assay [2] it was 78%; in [3] it was 43%; in assay [4], 112%; in [5], 104%; in [6] it was 102%. The residual activity in assay [7] is 95%; in assay [8], 117% (inactive); in [9], 86%; in assay [10] it was 118% (inactive).
For the compound `COc1ccc(S(=O)(=O)N(CCO)c2ccccc2CN(C)C/C=C/c2ccc(Cl)cc2)cc1`, the residual activity in assay [1] came to 61%; in assay [2] it was 94%; in assay [3], 67%; in [4], 113%; in assay [5], 94%; in assay [6] it was 93%. The residual activity is 95% in assay [7], 102% (inactive) in [8], 80% in [9] and 100% (inactive) in [10].
On to `O=C1NC(=O)c2cc(Nc3ccc(F)cc3)c(Nc3ccc(F)cc3)cc21`, for which the residual activity in assay [1] amounted to 88%; in assay [2] it was 79%; in assay [3] it was 27%; in [4] it was 107%; in assay [5], 89%; in assay [6], 107%. The residual activity in assay [7] was 81%; in [8], 99% (inactive); in assay [9], 86%; in assay [10], 82% (inactive).
As to `c1ccc(-c2n[nH]cc2-c2ccnc3ccccc23)nc1`, the residual activity in assay [3] was 64%; in [5] it was 97%; in [6], 100%; in assay [7], 98%; in [8] it was 95% (inactive); in [9], 67%. Further, in assay [10], the residual activity is 105% (inactive).
As to `Cn1nc2c3c(cccc31)C(=O)c1ccccc1-2`, the residual activity is 66% in assay [1]; 82% in assay [2]; 61% in assay [3]; 104% in [5]; 89% in assay [6]; 84% in assay [7]. The residual activity in assay [8] was 92% (inactive); in assay [9] it was 77%; in [10] it was 93% (inactive).
For the compound `Nc1ccc2ncnc(NCCc3ccc(Oc4ccccc4)cc3)c2c1`, the residual activity came to 58% in assay [1]; 80% in [2]; 61% in [3]; 121% in assay [4]; 108% in assay [5]; 103% in assay [6]. Moreover, the residual activity in assay [7] was 87%; in assay [8] it was 106% (inactive); in assay [9], 95%; in assay [10], 110% (inactive).
Take `c1ccc(-c2n[nH]c3c2oc2ccccc23)cc1`: the residual activity in [1] is -3%; in assay [2] it was 97%; in [3], 73%; in assay [5], 86%; in [7], 71%; in [8] it was 99% (inactive). Further, the residual activity in assay [9] was 77%; in [10], 114% (inactive).
Take `CNc1cc2c(Nc3cccc(Br)c3)ncnc2cn1`: the residual activity in assay [1] was found to be 21%; in assay [2], 98%; in assay [3] it was 64%; in assay [4], 103%; in assay [5], 95%; in [6], 103%. Further, the residual activity in [7] is 70%; in assay [8] it was 99% (inactive); in [9], 91%; in assay [10], 105% (inactive).
On to `CC(C)n1cnc2c(NCc3ccccc3)nc(NCCCO)nc21`, for which the residual activity was determined as 98% in [1]; 75% in assay [2]; 74% in assay [3]; 106% in assay [4]; 101% in [5]; 95% in [6]. Also, the residual activity was 90% in [7], 95% (inactive) in [8], 69% in assay [9] and 98% (inactive) in [10].
`Oc1c2ccccc2c2c3c(cccc13)N=N2`: the residual activity in assay [1] stood at 5%; in [2], 58%; in [3], 23%; in [4], 90%; in assay [5], 45%; in [6] it was 73%. In addition, the residual activity was 43% in [7], 78% (inactive) in assay [8], 36% in [9] and 79% (inactive) in [10].
Take `Ic1cccc(CSc2nnc(-c3ccncc3)o2)c1`: the residual activity was determined as 28% in assay [1]; 75% in assay [2]; 81% in [3]; 98% in [4]; 86% in assay [6]; 92% in assay [7]. For the same compound, the residual activity was 92% (inactive) in assay [8], 79% in assay [9] and 87% (inactive) in [10].
As for `CO[C@H]1[C@@H](OC)C[C@H](C)[C@@H](OC)C2=CC(=O)C=C(NC(=O)/C(C)=C/C=C/[C@H](OC)[C@@H](OC(N)=O)/C(C)=C/[C@@H]1C)C2=O`, the residual activity in [1] was 99%; in [2] it was 89%; in assay [3], 103%; in [4], 100%; in assay [5] it was 95%; in assay [6], 88%. The residual activity in assay [7] was 92%; in assay [8], 108% (inactive); in assay [9] it was 96%; in assay [10], 100% (inactive).
`CN(C)CCCn1cc(C2=C(c3c[nH]c4ccccc34)C(=O)NC2=O)c2ccccc21`: the residual activity in [1] was found to be 14%; in assay [3] it was 79%; in assay [4], 110%; in assay [5], 88%; in assay [6] it was 101%; in assay [7], 61%. Besides, the residual activity in assay [8] is 119% (inactive); in [9] it was 76%; in assay [10], 120% (inactive).
As to `Nc1cccc(-c2cc3c(Oc4cccc(O)c4)ncnc3[nH]2)c1`, the residual activity in assay [1] is 44%; in assay [2], 27%; in [3], 3%; in assay [5] it was 76%; in assay [6], 31%; in assay [7], 6%. Moreover, the residual activity in assay [8] was 100% (inactive); in assay [9] it was 89%; in assay [10], 88% (inactive).
For the compound `O=C(Nc1cccc(Nc2nccc(Nc3cccc(C(F)(F)F)c3)n2)c1)C1CC1`, the residual activity is -5% in assay [1]; 60% in assay [2]; 15% in assay [3]; 101% in assay [4]; 88% in [5]; 97% in assay [6]. For the same compound, the residual activity is 66% in assay [7], 93% (inactive) in assay [8], 85% in assay [9] and 104% (inactive) in [10].
With `O=C1Nc2ccc(Br)cc2/C1=C\c1cc2c([nH]1)CCCC2`, the residual activity is 44% in [1]; 107% in [2]; 76% in assay [3]; 52% in assay [6]; 55% in assay [7]; 110% (inactive) in assay [10].
Regarding `CCN(CC)C(=O)c1ccc(Nc2nc(OCC3CCCCC3)c3nc[nH]c3n2)cc1`, the residual activity in [1] amounted to 2%; in [2] it was 49%; in assay [3] it was 5%; in assay [4], 80%; in [5], 35%; in [6], 36%. In addition, the residual activity in [7] was 8%; in [10] it was 96% (inactive).
In the case of `CO[C@H]1C[C@@H]2CC[C@@H](C)[C@@](O)(O2)C(=O)C(=O)N2CCCC[C@H]2C(=O)O[C@H]([C@H](C)C[C@@H]2CC[C@@H](O)[C@H](OC)C2)CC(=O)[C@H](C)/C=C(\C)[C@@H](O)[C@@H](OC)C(=O)[C@H](C)C[C@H](C)/C=C/C=C/C=C/1C`, the residual activity in assay [2] was found to be 109%; in assay [3] it was 111%; in [4], 91%; in assay [5] it was 98%; in assay [6], 100%; in assay [7], 94%. Besides, the residual activity is 97% (inactive) in assay [8], 97% in [9] and 96% (inactive) in assay [10].

What is called residual activity is the signal under treatment as a percentage of the control signal.

For the origin of these results see ChEMBL document CHEMBL2218924, “A broad activity screen in support of a chemogenomic map for kinase signalling research and drug discovery” (Biochem J, 2013).
